The results in this text go back to PubChem BioAssay (EPA / NIEHS).

Assay [1] has as its target Estrogen receptor (Homo sapiens) (UniProt P03372). The assay can be described thus: OT_ER_ERaERa_0480: Odyssey Thera (OT) 8-hour HEK293T Protein-Complementation Assay for Estrogen Receptor-alpha/-alpha Homodimer (AID 2283351).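 Note: rise in fluorescence from reassembled reporter fragments on ERα LBD homodimer in nucleus or whole cell.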 In outline:
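Binding reporter in which dimerisation of ERα LBD (aa 310-547) fusions reconstitutes a fluorescent reporter in HEK293T cells. Compounds incubated 8 h; mean fluorescence intensity increase versus DMSO scored.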

Assay [2] has as its target T1, Estrogen receptor (Homo sapiens) + Estrogen receptor beta (Homo sapiens) (UniProt P03372+Q92731). The assay can be described thus: OT_ER_ERaERb_0480: Odyssey Thera (OT) 8-hour HEK293T Protein-Complementation Assay for Estrogen Receptor-alpha/-beta Heterodimer (AID 2283352). In outline: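 Human HEK293T cells were treated for 8 hours and receptor heterodimerisation was detected through reconstitution of a fluorescent reporter split between ER-alpha and ER-beta ligand-binding domains. Activity was analysed as gain of signal against DMSO.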

For assay [3], the target named is T1, Estrogen receptor (Homo sapiens) + Estrogen receptor beta (Homo sapiens). The assay can be described thus: OT_ER_ERaERb_1440: Odyssey Thera (OT) 24-hour HEK293T Protein-Complementation Assay for Estrogen Receptor-alpha/-beta Homodimer (AID 2283356).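 Note: heteromer of ER alpha and ER beta binding domains; hits raise reporter fluorescence and both agonists and antagonists give an increase.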 In outline:
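24 h exposure; HEK293T PCA cells with ERα/ERβ LBD fragments; signal rise in nuclear or whole-cell fluorescence over vehicle.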

Assay [4] has as its target Androgen Receptor/SRC-1 Co-activator, AR (gene 367) (UniProt P10275). As to the kind of experiment: OT_AR_ARSRC1_0480: Odyssey Thera (OT) 8-hour HEK293T Protein-Complementation Assay for Androgen Receptor/SRC-1 Co-activator (AID 2283354).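 Note: hits raise the complementation signal above DMSO so AC50 marks enhancers.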 In outline: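 HEK293T cells stably expressing AR and SRC-1 fused to Venus YFP fragments, imaged 8 h after dosing. Complementation fluorescence scored as nuclear/cytoplasmic ratio at 488 nm in at least 400 cells per image; gain fitted versus DMSO.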

For assay [5], the target named is Estrogen receptor beta (Homo sapiens) (UniProt Q92731). As to the kind of experiment: OT_ER_ERbERb_0480: Odyssey Thera (OT) 8-hour HEK293T Protein-Complementation Assay for Estrogen Receptor-beta/-beta Homodimer (AID 2283357).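 Note: active means signal gain over DMSO baseline.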 In outline: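 Fluorescence intensity, nuclear for agonists and nuclear plus cytoplasmic for antagonists, was quantified by laser scanning cytometry versus vehicle after 8 h treatment. The cells were HEK293T stably carrying ER beta LBD fragment-complementation partners.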

Assay [6] deals with human Peroxisome Proliferator-activated Receptor alpha (PPARa), PPARA (gene 5465) (UniProt Q07869). As to the kind of experiment: NVS_NR_hPPARa: NovaScreen (NVS) Nuclear Receptor Binding Assay for human Peroxisome Proliferator-activated Receptor alpha (PPARa) (AID 2283359).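 Note: activity means loss of TR-FRET signal versus DMSO baseline.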 In short, it runs like this: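 Cell-free TR-FRET binding assay with extracted PPARα protein, read 1 h after dosing. Primary screen in duplicate at 25 uM, with actives retested in concentration series. Loss of signal versus DMSO.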

Assay [7] has as its target Nuclear receptor subfamily 1 group I member 2 (Homo sapiens) (UniProt O75469). The assay can be described thus: NVS_NR_hPXR: NovaScreen (NVS) Nuclear Receptor Binding Assay for human Pregnane X Receptor (PXR) (AID 2283365).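 Note: a drop in FRET signal versus DMSO baseline means the compound binds.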 In short, it runs like this:
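Read-out: TR-FRET, human PXR, 2 h post-dosing, cell-free. Loss of signal vs DMSO taken as binding activity; 25 uM primary, concentration series secondary.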

Assay [8] addresses rat Mineralocorticoid Receptor (MR), Nr3c2 (gene 25672) (UniProt P22199). As to the kind of experiment: NVS_NR_rMR: NovaScreen (NVS) Nuclear Receptor Binding Assay for rat Mineralocorticoid Receptor (MR) (AID 2283355). In outline: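 Cell-free radioligand binding to mineralocorticoid receptor from adrenalectomized rat brain supernatant, scintillation counting after 24 h. Primary screen in duplicate at 25 uM; actives retested in concentration series. Loss of specific binding versus DMSO.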

The target of another assay is PGR (gene 5241) (UniProt P06401). As to the kind of experiment: NVS_NR_hPR: NovaScreen (NVS) Nuclear Receptor Binding Assay for human Progestron Receptor (PR) (AID 2283360).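 Note: active means loss of bound radioligand signal versus DMSO baseline.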 In outline: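 Cell-free radioligand binding using receptor protein extracted from T47D cells, read by scintillation counting 18 hours after dosing. Loss of signal relative to DMSO baseline indicates displacement; primary screen single concentration 25 uM in duplicate, actives followed in concentration series.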

In assay [9] the target is Glucocorticoid receptor (Homo sapiens) (UniProt P04150). As to the kind of experiment: NVS_NR_hGR: NovaScreen (NVS) Nuclear Receptor Binding Assay for human Glucocorticoid Receptor (GR) (AID 2283363).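 For AC50: activity is loss of specific radioligand binding signal relative to DMSO.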 In short, it runs like this:
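Cell-free radioligand displacement assay on extracted human GR, read 16 h after dosing by filter-based scintillation counting. Screened in duplicate at 25 uM, then concentration series for actives; loss of signal versus DMSO baseline.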

The target of assay [10] is Peroxisome proliferator-activated receptor gamma (Homo sapiens) (UniProt P37231). The assay can be described thus: NVS_NR_hPPARg: NovaScreen (NVS) Nuclear Receptor Binding Assay for human Peroxisome Proliferator-activated Receptor gamma (PPARg) (AID 2283370). In outline: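 Extracted receptor protein, cell-free; compound incubated 2 h then fluorescence polarization read. Baseline: DMSO. Actives from 25 uM duplicate screen re-run across concentrations.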

The target in assay [11] is guinea pig Sigma Receptor, Non-selective Binding, SIGMAR1 (gene 100135589) (UniProt Q60492). The assay can be described thus: NVS_OR_gSIGMA_NonSelective: NovaScreen (NVS) Nuclear Receptor Binding Assay for guinea pig Sigma Receptor, Non-selective Binding (AID 2283367). In short, it runs like this:
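Radioligand displacement on guinea pig brain membranes, read by filter-based scintillation counting 1 h after dosing. Loss of signal versus DMSO; initial duplicate single-point screen at 25 uM, actives followed in concentration series.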

Assay [12] has as its system guinea pig Dopamine Transporter (DAT), gene 100714898. As to the kind of experiment: NVS_TR_gDAT: NovaScreen (NVS) Transporter Assay for guinea pig Dopamine Transporter (DAT) (AID 2283369).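 Note: active compounds lower bound radioligand signal relative to DMSO.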 In short, it runs like this:
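Primary pass: duplicate wells at 25 uM, threshold e.g. 30% inhibition. Follow-up: singleton concentration-response, highest 50 uM. Radioligand binding on guinea pig striatal membranes, 2 h, filtration scintillation detection.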

For assay [13], the target named is human Dopamine Transporter (DAT), SLC6A3 (gene 6531) (UniProt Q01959). As to the kind of experiment: NVS_TR_hDAT: NovaScreen (NVS) Transporter Assay for human Dopamine Transporter (DAT) (AID 2283374).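 Note: activity means loss of bound radioligand signal relative to DMSO.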 In outline:
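Cell-free radioligand displacement binding at human DAT, 1 h after dosing, with filtration and scintillation counting. Primary screen in duplicate at 25 uM, actives then in concentration series. Loss of bound signal versus DMSO scored.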

Results filed as inconclusive are left out. Calls of active or inactive are those of the source. Rule for the calls: active = hit-call score of the fitted dose curve at least 0.9, where 1 is the maximum; inconclusive = response in the unintended direction; inactive = score below 0.9.

Chain of Androgen Receptor/SRC-1 Co-activator, AR (gene 367) (P10275 whole entry, looked up, the tested form may be a part): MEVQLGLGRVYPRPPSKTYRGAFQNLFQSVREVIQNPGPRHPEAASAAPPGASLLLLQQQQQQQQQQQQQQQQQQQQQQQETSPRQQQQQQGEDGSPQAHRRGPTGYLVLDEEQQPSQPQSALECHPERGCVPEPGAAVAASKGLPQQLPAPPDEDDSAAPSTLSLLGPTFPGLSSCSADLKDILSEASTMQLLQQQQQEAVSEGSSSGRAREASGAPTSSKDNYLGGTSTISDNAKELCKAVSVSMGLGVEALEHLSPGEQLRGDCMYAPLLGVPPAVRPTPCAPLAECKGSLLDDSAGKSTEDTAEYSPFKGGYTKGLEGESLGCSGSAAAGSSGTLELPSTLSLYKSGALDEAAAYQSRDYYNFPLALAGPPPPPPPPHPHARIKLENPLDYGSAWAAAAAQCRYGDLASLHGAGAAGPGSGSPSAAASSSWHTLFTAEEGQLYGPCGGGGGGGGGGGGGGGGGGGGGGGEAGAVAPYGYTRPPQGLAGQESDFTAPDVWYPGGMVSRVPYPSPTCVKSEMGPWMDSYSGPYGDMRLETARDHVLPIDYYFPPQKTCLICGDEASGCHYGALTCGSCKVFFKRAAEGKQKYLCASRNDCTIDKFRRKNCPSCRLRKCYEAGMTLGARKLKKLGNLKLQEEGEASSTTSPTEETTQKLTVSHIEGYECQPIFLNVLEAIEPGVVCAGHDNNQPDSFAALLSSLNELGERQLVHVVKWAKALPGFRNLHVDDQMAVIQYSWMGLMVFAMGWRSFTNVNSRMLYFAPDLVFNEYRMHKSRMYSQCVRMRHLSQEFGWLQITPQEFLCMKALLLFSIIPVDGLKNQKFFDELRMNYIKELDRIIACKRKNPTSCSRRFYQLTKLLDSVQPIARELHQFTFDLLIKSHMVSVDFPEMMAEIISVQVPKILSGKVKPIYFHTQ
Chain of Nuclear receptor subfamily 1 group I member 2 (Homo sapiens) (O75469 whole entry, looked up): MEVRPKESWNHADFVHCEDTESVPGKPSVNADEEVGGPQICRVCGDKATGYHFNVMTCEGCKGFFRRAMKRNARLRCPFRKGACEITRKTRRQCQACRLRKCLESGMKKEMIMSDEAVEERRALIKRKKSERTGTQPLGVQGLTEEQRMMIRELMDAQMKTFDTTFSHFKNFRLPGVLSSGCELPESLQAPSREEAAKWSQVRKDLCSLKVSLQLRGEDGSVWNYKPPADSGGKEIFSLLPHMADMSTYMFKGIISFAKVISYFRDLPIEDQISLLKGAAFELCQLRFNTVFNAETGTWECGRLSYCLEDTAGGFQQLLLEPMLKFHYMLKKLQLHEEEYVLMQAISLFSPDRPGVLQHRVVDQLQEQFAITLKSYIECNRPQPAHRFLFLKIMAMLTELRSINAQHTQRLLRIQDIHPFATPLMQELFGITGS
Chain of Glucocorticoid receptor (Homo sapiens) (P04150 whole entry, looked up): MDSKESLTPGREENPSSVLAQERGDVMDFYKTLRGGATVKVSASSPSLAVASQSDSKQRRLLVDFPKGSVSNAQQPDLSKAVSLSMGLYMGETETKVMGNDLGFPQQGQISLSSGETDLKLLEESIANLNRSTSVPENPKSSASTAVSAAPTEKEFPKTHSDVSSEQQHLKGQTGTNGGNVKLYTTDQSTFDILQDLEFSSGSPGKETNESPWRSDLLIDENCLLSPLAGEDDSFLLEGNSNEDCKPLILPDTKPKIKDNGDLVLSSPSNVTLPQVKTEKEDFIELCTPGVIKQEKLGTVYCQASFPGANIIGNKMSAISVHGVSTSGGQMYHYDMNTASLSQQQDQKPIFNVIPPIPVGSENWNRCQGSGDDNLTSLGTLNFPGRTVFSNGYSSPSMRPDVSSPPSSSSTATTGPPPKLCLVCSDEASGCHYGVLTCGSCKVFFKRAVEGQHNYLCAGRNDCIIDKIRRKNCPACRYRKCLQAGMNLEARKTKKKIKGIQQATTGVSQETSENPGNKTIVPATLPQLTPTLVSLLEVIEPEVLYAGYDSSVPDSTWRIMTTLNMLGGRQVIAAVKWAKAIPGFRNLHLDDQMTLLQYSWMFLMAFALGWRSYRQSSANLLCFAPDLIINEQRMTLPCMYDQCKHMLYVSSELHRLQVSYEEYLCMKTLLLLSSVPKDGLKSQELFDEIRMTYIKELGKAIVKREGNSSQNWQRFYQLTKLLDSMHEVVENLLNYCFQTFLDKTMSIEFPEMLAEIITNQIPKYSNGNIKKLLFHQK
Chain of rat Mineralocorticoid Receptor (MR), Nr3c2 (gene 25672) (P22199 whole entry, looked up): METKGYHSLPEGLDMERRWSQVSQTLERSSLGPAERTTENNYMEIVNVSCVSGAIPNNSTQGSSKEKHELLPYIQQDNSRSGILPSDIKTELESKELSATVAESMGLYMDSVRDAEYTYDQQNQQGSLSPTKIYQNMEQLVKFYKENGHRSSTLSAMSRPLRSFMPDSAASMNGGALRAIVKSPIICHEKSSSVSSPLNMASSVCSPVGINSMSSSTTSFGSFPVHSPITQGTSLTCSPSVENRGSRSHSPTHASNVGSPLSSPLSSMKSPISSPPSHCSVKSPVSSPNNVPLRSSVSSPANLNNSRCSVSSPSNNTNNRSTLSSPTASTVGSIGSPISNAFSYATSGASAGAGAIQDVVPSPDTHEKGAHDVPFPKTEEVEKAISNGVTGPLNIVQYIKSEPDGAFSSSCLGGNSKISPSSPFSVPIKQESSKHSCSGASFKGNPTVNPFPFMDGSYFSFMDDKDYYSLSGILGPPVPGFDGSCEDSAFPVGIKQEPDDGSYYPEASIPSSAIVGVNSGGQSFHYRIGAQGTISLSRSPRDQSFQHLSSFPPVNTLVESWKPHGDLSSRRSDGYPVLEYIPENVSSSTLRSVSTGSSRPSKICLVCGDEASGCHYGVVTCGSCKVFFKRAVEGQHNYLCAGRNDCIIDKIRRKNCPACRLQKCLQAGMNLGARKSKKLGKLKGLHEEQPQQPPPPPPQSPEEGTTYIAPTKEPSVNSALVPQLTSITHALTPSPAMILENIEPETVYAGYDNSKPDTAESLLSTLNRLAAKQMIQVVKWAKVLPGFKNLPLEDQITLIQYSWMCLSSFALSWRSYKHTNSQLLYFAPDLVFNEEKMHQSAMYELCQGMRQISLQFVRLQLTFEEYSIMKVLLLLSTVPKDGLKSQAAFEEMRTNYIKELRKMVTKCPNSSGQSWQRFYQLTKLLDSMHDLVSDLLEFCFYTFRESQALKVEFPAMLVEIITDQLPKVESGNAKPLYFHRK
T1 sequence (P03372 whole entry, looked up, the tested form may be a part): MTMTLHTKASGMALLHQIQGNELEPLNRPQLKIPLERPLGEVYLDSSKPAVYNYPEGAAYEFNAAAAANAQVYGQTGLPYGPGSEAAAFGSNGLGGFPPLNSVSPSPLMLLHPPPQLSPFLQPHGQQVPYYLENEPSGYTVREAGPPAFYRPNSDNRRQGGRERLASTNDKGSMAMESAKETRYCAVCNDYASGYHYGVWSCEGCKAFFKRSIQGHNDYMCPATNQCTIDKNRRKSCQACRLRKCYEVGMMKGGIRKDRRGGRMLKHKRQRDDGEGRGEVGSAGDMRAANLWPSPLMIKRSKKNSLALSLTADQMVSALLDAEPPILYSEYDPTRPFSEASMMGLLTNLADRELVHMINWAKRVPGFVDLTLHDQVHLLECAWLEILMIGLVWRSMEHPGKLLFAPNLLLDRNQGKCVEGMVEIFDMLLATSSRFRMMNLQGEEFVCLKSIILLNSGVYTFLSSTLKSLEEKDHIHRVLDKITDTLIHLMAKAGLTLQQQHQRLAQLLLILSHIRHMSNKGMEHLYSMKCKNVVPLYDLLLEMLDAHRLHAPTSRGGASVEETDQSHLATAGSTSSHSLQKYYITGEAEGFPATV
T1 sequence (Q92731 whole entry, looked up, the tested form may be a part): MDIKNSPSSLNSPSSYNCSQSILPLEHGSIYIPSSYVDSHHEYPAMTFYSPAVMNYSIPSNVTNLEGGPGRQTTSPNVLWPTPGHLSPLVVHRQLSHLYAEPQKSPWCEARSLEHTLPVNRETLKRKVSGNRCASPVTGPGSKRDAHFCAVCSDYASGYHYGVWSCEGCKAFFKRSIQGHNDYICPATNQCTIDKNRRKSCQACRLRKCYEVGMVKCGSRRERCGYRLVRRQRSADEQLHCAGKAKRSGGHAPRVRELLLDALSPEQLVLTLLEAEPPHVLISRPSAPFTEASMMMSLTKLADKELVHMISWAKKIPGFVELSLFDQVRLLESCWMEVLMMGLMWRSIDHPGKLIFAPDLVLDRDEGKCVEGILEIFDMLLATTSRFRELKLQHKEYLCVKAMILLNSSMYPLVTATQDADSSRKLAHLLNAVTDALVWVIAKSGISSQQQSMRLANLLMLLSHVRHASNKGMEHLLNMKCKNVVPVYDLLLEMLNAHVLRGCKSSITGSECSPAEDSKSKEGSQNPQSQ
Chain of Estrogen receptor (Homo sapiens) (P03372 whole entry, looked up, the tested form may be a part): as the sequence (P03372 whole entry, looked up, the tested form may be a part) above
Chain of Estrogen receptor beta (Homo sapiens) (Q92731 whole entry, looked up, the tested form may be a part): as the sequence (Q92731 whole entry, looked up, the tested form may be a part) above
Chain of Peroxisome proliferator-activated receptor gamma (Homo sapiens) (P37231 whole entry, looked up): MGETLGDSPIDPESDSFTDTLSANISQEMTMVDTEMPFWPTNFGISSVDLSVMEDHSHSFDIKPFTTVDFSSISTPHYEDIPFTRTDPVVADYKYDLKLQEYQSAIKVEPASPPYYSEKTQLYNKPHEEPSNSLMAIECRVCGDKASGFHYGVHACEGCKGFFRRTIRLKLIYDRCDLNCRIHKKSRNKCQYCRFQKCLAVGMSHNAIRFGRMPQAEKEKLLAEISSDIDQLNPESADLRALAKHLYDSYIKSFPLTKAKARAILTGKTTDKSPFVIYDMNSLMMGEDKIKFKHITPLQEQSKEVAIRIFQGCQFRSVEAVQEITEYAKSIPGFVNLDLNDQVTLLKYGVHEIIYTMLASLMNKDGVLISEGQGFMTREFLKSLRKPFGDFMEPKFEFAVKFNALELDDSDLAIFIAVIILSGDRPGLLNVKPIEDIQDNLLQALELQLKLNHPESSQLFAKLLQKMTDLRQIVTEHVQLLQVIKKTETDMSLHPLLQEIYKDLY

Regarding `C=CCN=C=S`, the result in assay [1] was inactive.
With `CCN(CCO)CCO`, the compound was classed as inactive in [1], in assay [2] and in assay [3].
On to `O=C(NC(=O)c1c(F)cccc1F)Nc1ccc(Cl)cc1`, for which the result in assay [1], in assay [2] and in assay [3] was inactive.
In the case of `Cc1cc(Cl)ccc1OCCCC(=O)O`, the compound was classed as inactive in [4] and in [5].
With `N#CCC#N`, the compound was classed as inactive in [1], in assay [2], in assay [4], in assay [3], in assay [5] and in [6]. Further, in [7], the result was inactive.
Regarding `O=c1oc2ccccc2c(O)c1C(CC(O)c1ccc(-c2ccc(Br)cc2)cc1)c1ccccc1` (centres undefined), the outcome in assay [8] was inactive. In addition, the AC50 (commonly the concentration at which the activity in the assay is half-maximal) is 23.9 µM (active) with PGR (gene 5241) and 7.76 µM (active) in [9].
With `Clc1cccc(Cl)c1`, the outcome in assay [8] and in [5] was inactive.
As to `O=CCCl`, the call in assay [1], in [2], in assay [3], in assay [5] and in assay [7] was inactive.
As for `C=CC(Cl)CCl` (centres undefined), the compound was called inactive in [4] and in [5]. Also, the AC50 in [7] was 5.06 µM (active).
For the compound `CC(C=O)Cc1ccc2c(c1)OCO2` (centres undefined), the call in assay [8] and in [9] was inactive.
As to `CCOCn1c(-c2ccc(Cl)cc2)c(C#N)c(Br)c1C(F)(F)F`, the outcome in assay [1] and in assay [10] was inactive. For the same compound, the AC50 is 16.9 µM (active) in [2], 12.4 µM (active) in assay [3] and 17.3 µM (active) in [5].
With `CCCSP(=S)(OCC)Oc1ccc(SC)cc1` (centres undefined), the result in [1] and in assay [5] was inactive. The AC50 was 22.7 µM (active) in [2] and 24.1 µM (active) in assay [3].
Regarding `CCOP(=O)(OCC)OC(=CCl)c1ccc(Cl)cc1Cl`, the result in [8] was inactive. In addition, the AC50 was 42.9 µM (active) with PGR (gene 5241); 25 µM (active) in assay [9]; 10.9 µM (active) in assay [11]; 25 µM (active) in [12]; 25 µM (active) in assay [13].
Turning to `Cc1cc(C)cc(C)c1`, the outcome in [5] was inactive.
`CCCCCCCCCCCCN(C)C`: the compound was classed as inactive in [1] and in assay [2]. In addition, the AC50 was 73.9 µM (active) in assay [3], 76.5 µM (active) in assay [5] and 1.51 µM (active) in assay [11].
`O=C(NC(=O)c1c(F)cccc1F)Nc1cc(Cl)c(OC(F)(F)C(F)C(F)(F)F)cc1Cl` (centres undefined): the call in assay [1], in [2], in assay [4], in assay [5] and in [7] was inactive. For the same compound, the AC50 in assay [3] was 50.2 µM (active).
Take `N#Cc1cccnc1`: the call in [1], in assay [5] and in [6] was inactive.
Turning to `CC(C)=CC1C(C(=O)OCc2cccc(Oc3ccccc3)c2)C1(C)C` (centres undefined), the compound was called inactive in assay [1], in assay [2], in assay [3] and in assay [5]. Further, the AC50 in assay [13] is 17.2 µM (active).
Consider `O=C(CCl)Nc1ccccc1`, for which the compound was called inactive in assay [1], in assay [3], in [7] and in [10]. Further, in [4], the half-maximal activity concentration (AC50) is 59.5 µM (active).
Take `O=S1OC[C@@H]2[C@H](CO1)[C@]1(Cl)C(Cl)=C(Cl)[C@@]2(Cl)C1(Cl)Cl` (some centres undefined): the call in assay [1] and in [4] was inactive. Further, the AC50 in [10] is 14.9 µM (active).
